This passage reports Potency and outcome results from PubChem BioAssay (Tox21).

The nature of assay [1]: A CellTox Green Cytotoxicity Assay to monitor cytotoxicity in HepG2 cells - 16 hour (AID 1224876). Further: nearly all actives have a fitted effect of over 45% in size. The gist of the method:
(§1)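 Continuous culture of HepG2 cells with a membrane-impermeant DNA dye; rising fluorescence marks dead cells. Compound exposure lasted up to 40 h at 37 C, with reads every 8 h from 0 h.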

Assay [2] in a line: qHTS RealTime-Glo MT Cell Viability Assay in HepG2 cells - 32 hour (AID 1224877). Further: nearly all actives have a fitted effect of over 55% in size. The gist of the method:
(§2)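 Tox21 10K library screened in qHTS format on HepG2 cells carrying RealTime-Glo reagents. Compounds were added after a 5 h preincubation, and the luminescent signal from continuous culture was measured repeatedly during 40 h treatment.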
In general terms: In qHTS, concentration-response curves come from the screen itself.

Assay [3] in a line: A CellTox Green Cytotoxicity Assay to monitor cytotoxicity in HepG2 cells - 40 hour (AID 1224879). Further: nearly all actives have a fitted effect of over 40% in size. Put shortly:
as §1

A short description of assay [4]: qHTS RealTime-Glo MT Cell Viability Assay in HEK293 cells - 0 hour (AID 1224880). Further: top concentration of the series differs between compounds; nearly all actives have a fitted effect of over 45% in size. The gist of the method:
(§3)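 qHTS format; HEK293 cells with NanoLuc/prosubstrate reagent, 37 C/5% CO2 for 5 h pre-dosing; compounds 23 nL in DMSO; luminescence at each time point reflects viable cells.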

Assay [5] can be described thus: A CellTox Green Cytotoxicity Assay to monitor cytotoxicity in HEK293 cells - 32 hour (AID 1224881). Further: nearly all actives have a fitted effect of over 40% in size. Put shortly: (§4)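 Each value comes from one timepoint of a single continuous run in which HEK293 cells with CellTox Green were exposed to compound for up to 40 h at 37 C, dye fluorescence rising with cell death.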
Assay [6] is described as follows: A CellTox Green Cytotoxicity Assay to monitor cytotoxicity in HepG2 cells - 32 hour (AID 1224883). Further: nearly all actives have a fitted effect of over 50% in size. Put shortly:
as §1

Assay [7] is described as follows: A CellTox Green Cytotoxicity Assay to monitor cytotoxicity in HEK293 cells - 8 hour (AID 1224884). Further: nearly all actives have a fitted effect of over 35% in size. Put shortly:
as §4

Assay [8] can be described thus: qHTS RealTime-Glo MT Cell Viability Assay in HepG2 cells - 16 hour (AID 1224885). Further: nearly all actives have a fitted effect of over 50% in size. The gist of the method: as §2
The nature of assay [9]: qHTS RealTime-Glo MT Cell Viability Assay in HEK293 cells - 24 hour (AID 1224886). Further: nearly all actives have a fitted effect of over 50% in size. Further: potency means the concentration at half of the fitted maximal effect. Put shortly: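 Luminescence generated by NanoLuc from substrate produced by living HEK293 cells served as the viability signal. Each value reflects the reading at its stated time point during continuous 40 h compound exposure at 37 C.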
The nature of assay [10]: qHTS RealTime-Glo MT Cell Viability Assay in HEK293 cells - 8 hour (AID 1224887). Further: nearly all actives have a fitted effect of over 50% in size. Further: potency means the concentration at half of the fitted maximal effect. The gist of the method: as §3
Assay [11] can be described thus: A CellTox Green Cytotoxicity Assay to monitor cytotoxicity in HEK293 cells - 16 hour (AID 1224888). Further: nearly all actives have a fitted effect of over 35% in size. Put shortly: as §4
Assay [12] in a line: qHTS RealTime-Glo MT Cell Viability Assay in HepG2 cells - 0 hour (AID 1224889). Further: nearly all actives have a fitted effect of over 50% in size. The gist of the method:
as §2

The nature of assay [13]: A CellTox Green Cytotoxicity Assay to monitor cytotoxicity in HepG2 cells - 8 hour (AID 1224890). Further: nearly all actives have a fitted effect of over 45% in size. The gist of the method:
as §1

Assay [14] in a line: qHTS assay to identify small molecule antagonists of the androgen receptor (AR) signaling pathway using the MDA cell line in the presence of 0.5 nM R1881 - cell viability counter screen (AID 1259242). Further: nearly all actives have a fitted effect of over 45% in size. Put shortly: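 Fluorescence from CellTiter-Fluor, which reports protease activity of live cells, was read 30 min after reagent addition to MDA-kb2 cells that had been incubated 16 hr with compound and 0.5 nM R1881.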

Assay [15] addresses Estrogen receptor (Homo sapiens) (UniProt P03372). Kind of assay: qHTS assay to identify small molecule antagonists of the estrogen receptor alpha (ER-alpha) signaling pathway using the BG1 cell line in the presence of 0.1 nM 17-beta-estradiol (AID 1259244). Further: nearly all actives have a fitted effect of over 50% in size. The gist of the method:
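Quantitative high-throughput screen in VM7Luc4E2 cells: compound plus 0.1 nM E2 (final), 22 h, 37C, 5% CO2; ONE-Glo added, 30 min room temperature, luminescence measured.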

Assay [16] in a line: A CellTox Green Cytotoxicity Assay to monitor cytotoxicity in HepG2 cells - 24 hour (AID 1224878). Further: nearly all actives have a fitted effect of over 45% in size. Put shortly:
as §1

Assay [17] in a line: qHTS assay to identify small molecule antagonists of the estrogen receptor alpha (ER-alpha) signaling pathway using the BG1 cell line in the presence of 0.1 nM 17-beta-estradiol - cell viability counter screen (AID 1259241). Further: nearly all actives have a fitted effect of over 40% in size. The gist of the method: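 CellTiter-Fluor read (30 min, 37C) on ER-alpha/ERE-luc VM7Luc4E2 cells; 22 hr compound treatment; agonist 0.1 nM E2 final; same-well multiplex.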

Assay [18] is described as follows: A CellTox Green Cytotoxicity Assay to monitor cytotoxicity in HepG2 cells - 0 hour (AID 1224882). Further: nearly all actives have a fitted effect of over 35% in size. Put shortly: as §1

Records with an inconclusive call do not appear. Where a structure was tested more than once in an assay, its records may differ in their call. Calls of active or inactive are those of the source. The call rests on the fitted dose curve; in most records, active means well fitted curve in the direction sought with a large enough effect in the repeat runs; inconclusive means weak or mixed curves; inactive means no such curve, though single readings can be large; an effect the other way counts as inactive or inconclusive.

Chain of Estrogen receptor (Homo sapiens) (P03372 whole entry, looked up): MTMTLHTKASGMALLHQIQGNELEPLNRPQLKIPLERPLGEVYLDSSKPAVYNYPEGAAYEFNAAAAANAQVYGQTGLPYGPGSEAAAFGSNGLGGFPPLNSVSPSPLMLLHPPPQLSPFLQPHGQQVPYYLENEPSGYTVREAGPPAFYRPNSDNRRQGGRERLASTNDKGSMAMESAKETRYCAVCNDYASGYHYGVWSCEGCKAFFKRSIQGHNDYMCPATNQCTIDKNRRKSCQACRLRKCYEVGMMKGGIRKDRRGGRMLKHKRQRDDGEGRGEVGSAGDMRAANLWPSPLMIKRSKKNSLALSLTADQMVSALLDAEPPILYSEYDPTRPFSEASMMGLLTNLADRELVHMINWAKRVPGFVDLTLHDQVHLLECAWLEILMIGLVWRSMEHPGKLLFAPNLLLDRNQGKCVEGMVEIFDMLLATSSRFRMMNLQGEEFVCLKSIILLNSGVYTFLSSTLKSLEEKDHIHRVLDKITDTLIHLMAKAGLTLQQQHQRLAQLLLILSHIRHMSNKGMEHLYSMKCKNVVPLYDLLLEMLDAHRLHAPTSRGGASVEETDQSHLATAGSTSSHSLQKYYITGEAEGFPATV

As for `C=CCOC(=O)c1ccccc1C(=O)OCC=C`, the Potency result in assay [1], in assay [3], in [4], in assay [5], in assay [6] and in assay [9] was “inactive” in each case. Also, the Potency entry in assay [10], in assay [12], in [13] and in assay [15] was “inactive” each time. Further, the compound was classed as inactive in [2], in assay [7], in assay [8], in assay [11] and in assay [14].
For `C=CCNC(N)=S`, the Potency entry in assay [1], in assay [16], in assay [3], in assay [4], in [5] and in assay [6] was “inactive” each time. The Potency entry in [9], in assay [10], in assay [12], in assay [13] and in [17] was “inactive” throughout. The outcome in assay [2], in assay [7], in [8], in assay [11] and in [14] was inactive.
As for `O=S1(=O)CC=CC1`, the Potency result in [1], in assay [16], in [3], in [4], in assay [5] and in assay [6] was “inactive” each time. The Potency result in assay [9], in [10], in [12], in [13] and in assay [15] was “inactive” throughout. Also, the compound was classed as inactive in assay [2], in [7], in [8], in assay [11] and in [14].
`CC1=CC(=O)NS(=O)(=O)O1`: the Potency result in [1], in assay [3], in assay [4], in assay [5], in [6] and in [9] was “inactive” throughout. Also, the Potency entry in [10], in assay [12] and in assay [13] was “inactive” each time. The call in [2], in assay [18], in assay [7], in assay [8], in assay [11] and in assay [14] was inactive.
As to `CCC(O)OC(O)CC` (stereo not drawn), the Potency entry in [1], in [16], in assay [3], in assay [4], in assay [5] and in [6] was “inactive” throughout. The Potency result in [9], in assay [10], in assay [12], in assay [13], in assay [17] and in [15] was “inactive” throughout. The result in assay [2], in [7], in [8] and in assay [11] was inactive.
For the compound `Cc1occc(=O)c1O`, the Potency entry in [1], in [16], in [3], in assay [4], in assay [5] and in [6] was “inactive” throughout. In addition, the Potency entry in assay [9], in assay [10], in assay [12], in [13] and in [17] was “inactive” in each case. Moreover, the outcome in assay [2], in assay [18], in assay [7], in assay [8], in assay [11] and in [14] was inactive.
As to `O=C(O)c1cc(C(=O)O)cc(S(=O)(=O)O)c1`, the Potency entry in assay [1], in assay [3], in assay [4], in assay [5], in assay [6] and in assay [9] was “inactive” in each case. For the same compound, the Potency entry in assay [10], in assay [12] and in assay [13] was “inactive” in each case. Besides, the compound was called inactive in assay [2], in assay [7], in assay [8], in assay [11] and in [14].
As to `CCCCC(CC)COC(=O)CS` (stereo not drawn), the Potency result in assay [1], in [3], in [4], in assay [5], in assay [6] and in assay [9] was “inactive” in each case. The Potency result in assay [10], in assay [12], in [13] and in assay [17] was “inactive” throughout. The compound was classed as inactive in assay [2], in assay [18], in assay [7], in assay [8], in assay [11] and in assay [14].
As for `COCCCOc1ccnc(CS(=O)c2nc3ccccc3[nH]2)c1C` (stereo not drawn), the Potency result in [1], in [3], in assay [4], in assay [5], in [6] and in assay [12] was “inactive” in each case. Besides, the Potency entry in assay [13] is “inactive”. For the same compound, the call in assay [2], in assay [7], in assay [8] and in assay [11] was inactive. In addition, the Potency in assay [9] was 10.9 µM (active) and inactive; in [10], 19.4 µM (active) and inactive.
